The text below walks through data of PubChem BioAssay AID371 (SRMLSC, 2006).

Screen size: about 3,300 compounds; about 280 (8.5%) were called active.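 Rule for the calls: active = mean growth inhibition over the two runs of 50% or more; inactive = mean growth inhibition under 50%.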 The sample as a whole holds a higher share of actives than the screen did.

The test in a line: A549 NSCLC cell proliferation inhibitors – ATP luminescence, human non-small cell lung line, primary screen (AID 371).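 Note: compound exposure lasted 72 h before the ATP read; 0% = untreated cell signal and 100% = no luminescence left.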 The settings on record: at 10 µM, hits give high values.
Take `CCSc1nnc(NC(=O)NC(CC)(C(F)(F)F)C(F)(F)F)s1`: the growth inhibition was 82.1% (active).

Consider `COc1cc(C2C(C(C)=O)=C(O)C(=O)N2c2ccc(Br)cn2)ccc1O` (stereo unspecified), for which the growth inhibition was 3.52% (inactive).

`O=C(c1ccc(=O)oc1)N1CCN(C(c2ccccc2)c2ccccc2)CC1`: the growth inhibition was 41.2% (inactive).

For the molecule `NC(=O)C(c1ccccc1)C1CCCC1` (stereo unspecified), the growth inhibition was 2% (inactive).

On to `Cc1nc2oc(C(=O)c3ccc(Br)cc3)c(N)c2c2c1COC(C)(C)C2`, for which the growth inhibition is 24.5% (inactive).

With `CCCCc1oc2ccccc2c1C(=O)c1cc(I)c(OCCN(CC)CC)c(I)c1`, the growth inhibition is 83.4% (active).

Turning to `O=C(c1ccco1)N1CCN(c2ncnc3c2[nH]c2ccccc23)CC1`, the growth inhibition is 25.7% (inactive).

`CC(C)(C)C1=Nn2c(nnc2-c2ccco2)SC1`: the growth inhibition is 2.63% (inactive).

As to `COc1cc(=O)[nH]c(=O)n1CC(=O)c1ccccc1`, the growth inhibition was -1.03% (inactive).

As to `COc1ccc(CCn2c(=N)c(C(=O)NCc3ccco3)cc3c(=O)n4ccccc4nc32)cc1OC`, the growth inhibition was 48.2% (inactive).

Take `Cc1ccc2[nH]c3c(NCCN4CCOCC4)ncnc3c2c1`: the growth inhibition was 18% (inactive).

In the case of `CCSc1nnc(NC(=O)C(C(F)(F)F)C(F)(F)F)s1`, the growth inhibition is 7.68% (inactive).

For the molecule `C=CCSc1nnc2n(CCc3ccccc3)c(=O)c3c4c(sc3n12)COC(C)(C)C4`, the growth inhibition is 12.2% (inactive).

As to `C[C@]12CC[C@@H]3c4ccc(O)cc4CC[C@H]3[C@@H]1CC[C@@H]2OC(=O)CCC(=O)O`, the growth inhibition is 14.8% (inactive).

Turning to `CC(=O)O[C@@]12CO[C@@H]1C[C@H](O)[C@@]1(C)C(=O)[C@H](O)C3=C(C)[C@@H](OC(=O)[C@H](O)[C@@H](NC(=O)OC(C)(C)C)c4ccccc4)C[C@](O)([C@@H](OC(=O)c4ccccc4)[C@H]21)C3(C)C`, the growth inhibition is 55.2% (active).

For `COCc1cc(=O)[nH]c(Nc2nc3ccccc3o2)n1`, the growth inhibition is 66.6% (active).

Take `Fc1cnc(N2CCOCC2)nc1NCc1ccccc1`: the growth inhibition is -1.26% (inactive).

Consider `C=CCOC(=O)C1=C(C)NC(SCC(=O)N(CC)CC)=C(C#N)C1c1ccccc1` (stereo unspecified), for which the growth inhibition is 51.2% (active).

As for `CCOC(=O)C1CCCN(c2nc3ccccc3nc2C(C#N)C(=O)OC(C)COC)C1` (stereo unspecified), the growth inhibition was 24.2% (inactive).

Take `C=CCSc1nnc2n(-c3ccccc3OC)c(=O)c3c4c(sc3n12)CCC4`: the growth inhibition was 19.2% (inactive).

As for `CCOC(=O)CC1=C(C(=O)OCC)C(c2cc(OC)c(OC)cc2OC)C(C#N)=C(N)O1` (stereo unspecified), the growth inhibition is -5.45% (inactive).

Take `CC(C(=O)N1CCCCC1)N1C(=O)c2ccccc2C1=O` (stereo unspecified): the growth inhibition is -14.3% (inactive).

In the case of `Cc1cc2c(c(=O)o1)C(Cc1ccccc1)C(C#N)=C(N)O2` (stereo unspecified), the growth inhibition was -0.57% (inactive).

Take `CC(=O)O[C@]1(C(C)=O)CC[C@H]2[C@@H]3C=C(C)C4=CC(=O)CC[C@]4(C)[C@H]3CC[C@@]21C`: the growth inhibition was 34.5% (inactive).

Regarding `CC1(C)Cc2c(C#N)c(NCCc3ccccc3)nc(-c3ccco3)c2CO1`, the growth inhibition is 1.2% (inactive).

`CCCCCCSC1=C(C#N)C(c2ccccc2)CC(=O)N1` (stereo unspecified): the growth inhibition is 17.1% (inactive).

Turning to `COC(=O)c1c(C)[nH]c(C(=O)OCc2ccc(F)cc2)c1C`, the growth inhibition is 13% (inactive).

As to `COc1cccc(COc2nc3c(c(=O)n(C)c(=O)n3C)n2C)c1`, the growth inhibition was 29.5% (inactive).

For `COC(=O)CCc1c(C)[nH]c(C(=O)OCc2ccccc2)c1C`, the growth inhibition was 3.52% (inactive).

As to `CSc1nc2[nH]c3c(c2c2ncnn12)CCCC3`, the growth inhibition was 38.4% (inactive).

Consider `COC(=O)C1=C(C)NC(C)=C(C(=O)OC)C1c1ccccc1[N+](=O)[O-]`, for which the growth inhibition was 47.5% (inactive).

`O=C(CNC1C(=O)Nc2ccccc21)Sc1ccccc1` (stereo unspecified): the growth inhibition was -5.29% (inactive).

Consider `CCOC(=O)c1c(CN2CCN(C)CC2)n(C)c2cc(Br)c(OC)cc12`, for which the growth inhibition was 89.8% (active).

For the molecule `O=C(O)C1[C@H]2C(=O)N(Cc3cccs3)C[C@]23C=C[C@H]1O3` (stereo partly specified), the growth inhibition is 4.5% (inactive).

On to `Cc1ccc2c(c1)[C@@H]1CN(C)CC[C@@H]1N2S(=O)(=O)c1ccc(F)cc1`, for which the growth inhibition was 10.7% (inactive).

Regarding `c1ccc2[nH]c(-c3cscn3)nc2c1`, the growth inhibition is 5.76% (inactive).

As to `CN(C)c1ccc(C=NCC2(O)CCOC(C)(C)C2)cc1` (stereo unspecified), the growth inhibition was -1.1% (inactive).

Regarding `O=C(NCCCNCc1ccccc1)/C(=N\O)c1ccccc1`, the growth inhibition is 1.98% (inactive).

For the molecule `CN1CCN(C(=O)CSc2nc(-c3cccs3)ccc2C#N)CC1`, the growth inhibition is 3.23% (inactive).

Regarding `CCCCOc1ccc(C(=O)Nn2cnnc2)cc1`, the growth inhibition was -2.48% (inactive).

As to `Cc1ccc(-n2ncc3c(NCCCOC(C)C)ncnc32)c(C)c1`, the growth inhibition is 21.4% (inactive).

Regarding `COc1cccc(NC(=O)CSC2=C(C#N)C(c3ccco3)C3=C(CCCC3=O)N2)c1` (stereo unspecified), the growth inhibition was 60.1% (active).

Take `O=C(CCC1CCCC1)N1CCC(N2CCN(c3ccccc3)CC2)CC1`: the growth inhibition was 17.9% (inactive).

In the case of `Oc1ccc(/C=C/c2cc(O)cc(O)c2)cc1`, the growth inhibition was 63.9% (active).

As for `COc1ccc(C2=Nn3c(nnc3-c3ccccn3)SC2)cc1`, the growth inhibition was 50.1% (active).

As to `CCOC(=O)c1c(C)n(C)c2ccc(OC)c(NC(=O)CN3CCN(Cc4ccccc4)CC3)c12`, the growth inhibition was 12.1% (inactive).

Take `COCCCn1cnc2c(c1=O)c1nc3ccccc3nc1n2CCc1ccccc1`: the growth inhibition is 26.2% (inactive).

`COc1cccc(C(=O)Nc2ccc(-c3nnc(-c4ccco4)o3)cc2)c1`: the growth inhibition was 23.8% (inactive).

Turning to `COc1cc2c(cc1OC)C1(CCCC1)C(N)=C2C#N`, the growth inhibition is 54.9% (active).

As to `c1cc2c(cc1C1=Nn3c(nnc3C3CCCCC3)SC1)OCO2`, the growth inhibition is 50.2% (active).

As to `CCCCOc1ccc(C(=O)NCC(=O)NCC(=O)OCC)cc1`, the growth inhibition was 40.7% (inactive).

In the case of `COCc1n[nH]c(=S)n1-c1cccc2ccccc12`, the growth inhibition was 4.29% (inactive).

Regarding `CCOc1ccc2nc(NC(NC(=O)CC)(C(=O)OC)C(F)(F)F)sc2c1` (stereo unspecified), the growth inhibition was 20.7% (inactive).

For the molecule `COc1ccc(Nc2nc(Nc3ccc(OC)cc3)nc(-n3[nH]c(=O)c(C)c3C)n2)cc1`, the growth inhibition is 39.1% (inactive).

Take `C=CCOc1nc(-c2ccncc2)nc2ccccc12`: the growth inhibition was 18.5% (inactive).

Consider `OC1(c2cccc(C(F)(F)F)c2)CCN(c2ncnc3c2[nH]c2ccccc23)CC1`, for which the growth inhibition is 92.4% (active).

On to `Cc1cc(N/C=C/C(=O)c2cccc3ccccc23)no1`, for which the growth inhibition was 40.5% (inactive).

Consider `Clc1ccc2nc(N3CCNCC3)nc(-c3ccccc3)c2c1`, for which the growth inhibition is 92.3% (active).

With `CCCc1cc(NCCN2CCOCC2)n2c(nc3ccccc32)c1C#N`, the growth inhibition was 6.32% (inactive).

Consider `COc1ccc(OC)c(C2=Nn3c(nnc3C3CCCCC3)SC2)c1`, for which the growth inhibition is 47.4% (inactive).

For the molecule `C[C@]12CC[C@@H]3c4ccc(OS(=O)(=O)O)cc4CC[C@H]3[C@@H]1CCC2=O`, the growth inhibition is -4% (inactive).

Turning to `CC(C)Cc1nc(N2CCN(C(=O)C(C)C)CC2)c(C#N)c2c1CCC2`, the growth inhibition is 42.3% (inactive).

`O=C(O)C1CSC(CCc2ccccc2)N1` (stereo unspecified): the growth inhibition is 5.85% (inactive).

Consider `COc1ccc(CCN2CCC(Nc3nc4ccccc4n3Cc3ccc(F)cc3)CC2)cc1`, for which the growth inhibition is 95.5% (active).

As for `Fc1ccc2[nH]c3c(N4CCN(C5CCCCC5)CC4)ncnc3c2c1`, the growth inhibition was 86% (active).

Take `O=C(O)CCCCCN1C(=O)CCC1=O`: the growth inhibition is -0.47% (inactive).

Take `Clc1ccc2c(c1)C(N1CCNCC1)=Nc1ccccc1O2`: the growth inhibition was 31.9% (inactive).

Take `Cc1ccc(OCC(=O)N2CCC(N3CCCCCC3)CC2)cc1`: the growth inhibition was 0.02% (inactive).

With `O=CN1CCN(C(=O)CN2C(=O)c3ccccc3C2=O)CC1`, the growth inhibition is -3.2% (inactive).

Consider `COc1ccccc1C1CC(c2ccc(Cl)cc2)Nc2nc(N)nn21` (stereo unspecified), for which the growth inhibition was 8.72% (inactive).

In the case of `CCOc1ccc(/C(O)=C2/C(=O)C(=O)N(CCN(C)C)C2c2ccccc2)cc1Cl` (stereo unspecified), the growth inhibition is -0.75% (inactive).

On to `O=c1[nH]c(-c2ccccn2)nc2ccccc12`, for which the growth inhibition is 57.6% (active).

`CN1CCN(C2=Nc3cc(Cl)ccc3Nc3ccccc32)CC1`: the growth inhibition is 26% (inactive).

`CCOc1ccc(-n2c3nc4ccccc4nc3c3c(=O)n(Cc4ccco4)cnc32)cc1`: the growth inhibition is 14.6% (inactive).

In the case of `CCOC(=O)c1cc2c(=O)n3cccc(C)c3nc2n(C)c1=N`, the growth inhibition was 27.1% (inactive).

Turning to `CCOC(=O)c1c(C)[nH]sc1=S`, the growth inhibition was 3.75% (inactive).

In the case of `COc1ccccc1C1/C(=C(/O)c2ccc(C)cc2)C(=O)C(=O)N1CCN1CCOCC1` (stereo unspecified), the growth inhibition is 2.55% (inactive).

For `C=CCNc1nc(N2CCCCC2)c(C#N)c2c1CN(Cc1ccccc1)CC2`, the growth inhibition is 37.1% (inactive).

Take `Cc1cccc(C)c1NC(=O)CSCC(=O)c1ccc(O)c(O)c1`: the growth inhibition is 76.2% (active).

As to `CCOC(=O)C1CCN(c2ncnc3c2cnn3-c2ccc(OC)cc2)CC1`, the growth inhibition was 4.94% (inactive).

For the molecule `O=C1C(=O)N(Cc2cccnc2)C(c2ccccn2)/C1=C(/O)c1ccc(F)cc1` (stereo unspecified), the growth inhibition was 1.96% (inactive).

`Cc1ccc(/C(O)=C2/C(=O)C(=O)N(Cc3ccco3)C2c2cccs2)cc1` (stereo unspecified): the growth inhibition was -0.53% (inactive).

For the molecule `Cc1c(/C(O)=C2\C(=O)C(=O)N(CCN(C)C)C2c2cccs2)cnn1-c1ccccc1` (stereo unspecified), the growth inhibition is 0.12% (inactive).

Turning to `Cc1ccc(NC(=O)CSC2=C(C#N)C(c3ccco3)C3=C(CCCC3=O)N2)cc1` (stereo unspecified), the growth inhibition was 31.5% (inactive).

Regarding `CCOC(=O)COn1c(=O)c(-c2ccc(OC)c(OC)c2)[n+]([O-])c2ccccc21`, the growth inhibition was 4.28% (inactive).

Turning to `C#CCSC1=C(C#N)C(c2cccs2)C(C(=O)OCC)=C(C)N1` (stereo unspecified), the growth inhibition is 47.5% (inactive).

Turning to `CCOC(=O)CCCCC(=O)NC(CO)C(=O)NC` (stereo unspecified), the growth inhibition was -2.55% (inactive).

On to `CCCCC(C(=O)O)C(C)CC(=O)Nc1cccc(C(=O)O)c1` (stereo unspecified), for which the growth inhibition is -1.54% (inactive).

For `O=C(O)C1CCCCN1S(=O)(=O)c1cccc2nsnc12` (stereo unspecified), the growth inhibition is -0.55% (inactive).

On to `Cc1ccc(-c2nn3c(-c4cccc(Cl)c4)nnc3s2)cc1`, for which the growth inhibition was 45% (inactive).

With `COc1ccccc1C(CC(=O)Nc1nccs1)c1ccco1` (stereo unspecified), the growth inhibition was 11.7% (inactive).

In the case of `CCn1cc(C(=O)NCCc2ccccc2)c(=O)c2cc(F)c(N3CCN(C)CC3)cc21`, the growth inhibition was 89.8% (active).

Take `CCCCOc1ccc(CN(C)c2ncnc(N)n2)cc1`: the growth inhibition was 51.9% (active).

Regarding `CCCCCNc1nc(N2CCCC2)c2c(c1C#N)CCN(C)C2`, the growth inhibition is 95.5% (active).

On to `COc1cccc(C2=CC(c3ccc(N(C)C)cc3)n3nnnc3N2)c1` (stereo unspecified), for which the growth inhibition was 58.6% (active).

For the molecule `CCOc1ccc(C2C(C#N)=C(N)Oc3cc(C)n(CCN4CCOCC4)c(=O)c32)cc1OCC` (stereo unspecified), the growth inhibition was 1.16% (inactive).
